Measurements reported in PubChem BioAssay (NCATS).
Records with an inconclusive call do not appear. The source made the active and inactive calls. Unless noted, calls follow the shape of the full dose curve.

How the values were obtained:
[1] = target: Lysosomal acid glucosylceramidase (Homo sapiens) (UniProt P04062); experiment: Glucocerebrosidase-p2 (AID 348; in the data active = potency below about 10 µM; also: potency is read from the fitted curve at half-maximal effect); conditions: purified GBA, blue fluorogenic substrate, 40 min
Chain of Lysosomal acid glucosylceramidase (Homo sapiens) (P04062 whole entry, looked up): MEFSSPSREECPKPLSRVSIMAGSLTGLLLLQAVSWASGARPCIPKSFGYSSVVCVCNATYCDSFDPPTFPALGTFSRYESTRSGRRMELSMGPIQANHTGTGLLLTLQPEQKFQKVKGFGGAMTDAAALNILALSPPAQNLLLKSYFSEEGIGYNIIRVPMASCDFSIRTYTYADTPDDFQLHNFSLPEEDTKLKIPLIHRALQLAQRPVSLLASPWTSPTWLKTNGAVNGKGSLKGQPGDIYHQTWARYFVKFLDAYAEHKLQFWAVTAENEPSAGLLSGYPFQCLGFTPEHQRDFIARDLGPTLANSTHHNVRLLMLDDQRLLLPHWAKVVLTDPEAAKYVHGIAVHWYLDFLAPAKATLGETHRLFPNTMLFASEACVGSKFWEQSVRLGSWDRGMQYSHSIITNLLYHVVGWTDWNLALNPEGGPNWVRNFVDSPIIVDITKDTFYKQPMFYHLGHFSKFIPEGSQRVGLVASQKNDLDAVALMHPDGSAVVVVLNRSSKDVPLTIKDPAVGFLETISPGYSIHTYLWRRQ
In short: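 Compounds titrated from 0.6 nM upwards against 0.2 nM enzyme in pH 5.9 citric acid/KH2PO4, taurocholate, tween-20; blue fluorogenic substrate 80 uM, 40 min room temperature, stopped and read Ex 365/Em 440 for AC50.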

[2] = AP1 Signaling Pathway (AID 357; active = well fitted curve in either direction with a large enough effect, not every such curve was filed as active;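 also: ME-180 reporter cells stimulated with EGF at its EC50 level; % is scaled to controls: 0 for no effect and ±100 for the full control effect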); conditions: ME-180 AP-1-bla reporter, EGF-induced, beta-lactamase ratio, 5 h; at 7.69 µM (top of the series) unless noted
In short: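 Read-out was the 460nm/530nm emission ratio (excitation 405nm) after CCF4 loading for 2.5 hours at room temperature. Cells carried an AP-1-driven beta-lactamase reporter, were stimulated with EC50 EGF plus compound for 5 hours, and AC50 values came from titrations.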

[3] = target: Cytochrome P450 1A2 (Homo sapiens) (UniProt P05177); experiment: p450-cyp1a2 (AID 410); conditions: recombinant CYP1A2, luciferin-ME demethylation, luminescence; series mostly up to 57 µM; also: potency is read from the fitted curve at half-maximal effect;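 as to activity change, negative = inhibition: -100% = full effect of reference inhibitor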
Chain of Cytochrome P450 1A2 (Homo sapiens) (P05177 whole entry, looked up): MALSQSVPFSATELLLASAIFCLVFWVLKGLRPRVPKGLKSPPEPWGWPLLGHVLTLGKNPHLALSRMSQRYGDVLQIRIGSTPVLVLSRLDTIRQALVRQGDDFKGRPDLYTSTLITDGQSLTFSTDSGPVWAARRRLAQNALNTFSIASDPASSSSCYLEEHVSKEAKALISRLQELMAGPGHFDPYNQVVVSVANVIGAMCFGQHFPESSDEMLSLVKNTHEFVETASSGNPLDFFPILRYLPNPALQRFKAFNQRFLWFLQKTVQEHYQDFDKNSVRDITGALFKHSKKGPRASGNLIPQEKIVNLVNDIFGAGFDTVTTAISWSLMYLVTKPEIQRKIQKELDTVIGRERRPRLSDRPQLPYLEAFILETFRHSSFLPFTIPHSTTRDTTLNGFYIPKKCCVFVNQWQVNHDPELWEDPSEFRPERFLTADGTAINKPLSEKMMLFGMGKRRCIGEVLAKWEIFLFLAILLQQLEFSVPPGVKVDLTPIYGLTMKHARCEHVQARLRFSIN
In short: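 Luminescent readout of luciferin formed from Luciferin-ME by human CYP1A2; data normalized against complete inhibition by 57 uM furafylline. Enzyme 20nM, substrate 100uM at Km, 100mM KPO4 buffer, 60 min reaction at room temperature.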

[4] = Stat Signaling Pathway (AID 446; active = well fitted curve in either direction with a large enough effect, not every such curve was filed as active;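 also: ME-180 cervical cancer cells given 40 pM IL-6 alongside compound; SIE-controlled beta-lactamase reporter measured as 460/530 nm FRET emission ratio; % is scaled to controls: 0 for no effect and ±100 for the full control effect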); conditions: ME-180 SIE beta-lactamase reporter, IL-6 stimulated, 5 h; at 7.69 µM (top of the series) unless noted
In short: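 ME-180 SIE-bla cells; overnight plating; cpd + IL-6 40 pM, 5 h, 37 C; LiveBLAzer 2.5 h RT; 460/530 nm emission ratio. Normalized to 300 pM IL-6 and 125 nM JAK inhibitor controls.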

[5] = target: Glucocorticoid receptor (Homo sapiens) (UniProt P04150); experiment: GR-EFC Redistribution (AID 451); conditions: CHO-K1 GR-EFC translocation, beta-gal luminescence, 2 h; also: potency is read from the fitted curve at half-maximal effect
Chain of Glucocorticoid receptor (Homo sapiens) (P04150 whole entry, looked up, the tested form may be a part): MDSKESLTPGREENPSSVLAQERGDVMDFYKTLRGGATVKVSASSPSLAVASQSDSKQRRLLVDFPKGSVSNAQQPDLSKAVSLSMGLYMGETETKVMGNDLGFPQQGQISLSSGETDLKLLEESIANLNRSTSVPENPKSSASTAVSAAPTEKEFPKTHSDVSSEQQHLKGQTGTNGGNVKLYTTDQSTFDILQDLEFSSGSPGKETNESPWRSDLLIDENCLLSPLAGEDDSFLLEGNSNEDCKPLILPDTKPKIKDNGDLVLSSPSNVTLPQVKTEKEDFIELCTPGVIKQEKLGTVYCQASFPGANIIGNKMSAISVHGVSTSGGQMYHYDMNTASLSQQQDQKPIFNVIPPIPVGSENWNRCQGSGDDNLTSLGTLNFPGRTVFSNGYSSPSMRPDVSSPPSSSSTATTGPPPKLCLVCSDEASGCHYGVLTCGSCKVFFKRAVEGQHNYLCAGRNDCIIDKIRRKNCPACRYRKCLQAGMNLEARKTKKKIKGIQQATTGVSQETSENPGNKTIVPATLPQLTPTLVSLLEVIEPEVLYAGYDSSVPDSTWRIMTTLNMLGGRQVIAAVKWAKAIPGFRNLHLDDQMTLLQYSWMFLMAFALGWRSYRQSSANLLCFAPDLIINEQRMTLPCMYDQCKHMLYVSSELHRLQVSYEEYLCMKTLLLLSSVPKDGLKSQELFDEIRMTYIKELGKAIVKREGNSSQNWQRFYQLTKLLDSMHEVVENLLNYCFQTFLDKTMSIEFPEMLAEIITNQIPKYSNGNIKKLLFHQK
In short: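 CHO-K1 cells expressing nuclear EA and GR-ED fragments of b-gal; compounds titrated up to 46 uM final, 2 h at 37 C. GR nuclear translocation read as complemented b-gal luminescence after 1 h RT detection.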

[6] = target: Mitogen-activated protein kinase 10 (Mus musculus) (UniProt Q61831); experiment: JNK3 AlphaScreen Assay (AID 530; active = well fitted curve in either direction with a large enough effect, not every such curve was filed as active;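 also: kinase came from lysate of stimulated human HepG2 cells; signal reports phosphorylation of biotinylated GST-cJun 1-79 at Ser73 with 10 µM ATP; % is scaled to controls: 0 for no effect and ±100 for the full control effect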); conditions: JNK3 lysate, c-Jun phosphorylation; series mostly up to 57.1 µM
In short: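 Pre-activated (IL-1β/TNFα) JNK3 in HepG2 lysates phosphorylates biotin-GST-cJun(1-79), 10 uM ATP; anti-phospho-cJun(Ser73) AlphaScreen read at room temperature, pH 7.6 Tris buffer. Compounds pre-incubated 15 min as titrations.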

[7] = target: 3',5'-cyclic-AMP phosphodiesterase 4B (Homo sapiens) (UniProt Q07343); experiment: qHTS Assay for Inhibitors of PDE-IV (AID 607; active = well fitted activation curve with a large enough effect in the main read-out, with a control signal flat, not every such curve was filed as active; also: % of control where 0% means no effect); conditions: HEK293 ACTOne CNG channel cells, membrane potential fluorescence; series mostly up to 22.9 µM
Chain of 3',5'-cyclic-AMP phosphodiesterase 4B (Homo sapiens) (Q07343 whole entry, looked up): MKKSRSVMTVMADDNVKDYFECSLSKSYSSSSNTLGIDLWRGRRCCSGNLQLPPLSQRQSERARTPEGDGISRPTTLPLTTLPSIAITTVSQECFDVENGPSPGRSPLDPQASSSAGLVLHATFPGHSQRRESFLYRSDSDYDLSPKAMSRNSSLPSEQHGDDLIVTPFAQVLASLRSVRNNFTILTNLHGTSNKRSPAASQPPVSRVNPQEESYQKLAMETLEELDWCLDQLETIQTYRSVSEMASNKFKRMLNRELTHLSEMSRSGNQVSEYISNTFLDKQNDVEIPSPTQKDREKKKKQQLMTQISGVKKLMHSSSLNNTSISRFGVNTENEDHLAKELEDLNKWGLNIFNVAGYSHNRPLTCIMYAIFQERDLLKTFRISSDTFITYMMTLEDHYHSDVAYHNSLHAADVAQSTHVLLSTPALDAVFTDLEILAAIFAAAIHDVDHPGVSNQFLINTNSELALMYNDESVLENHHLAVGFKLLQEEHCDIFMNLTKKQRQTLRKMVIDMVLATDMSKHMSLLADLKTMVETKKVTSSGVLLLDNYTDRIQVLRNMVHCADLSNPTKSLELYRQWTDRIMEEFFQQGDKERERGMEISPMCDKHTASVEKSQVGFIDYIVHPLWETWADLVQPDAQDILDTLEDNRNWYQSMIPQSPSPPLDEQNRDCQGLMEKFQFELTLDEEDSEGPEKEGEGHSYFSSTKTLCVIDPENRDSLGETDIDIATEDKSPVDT
In short: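 ACTOne HEK293 cells carry a modified cAMP-gated CNG channel and express endogenous PDE4; plated 1000 cells/well, compounds up to 22.9 uM final. Membrane-potential dye fluorescence (ex 535/em 590) was read; parental cells received 10 uM forskolin + 100 uM RO 20-1724.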

[8] = target: Cytochrome P450 3A4 (Homo sapiens) (UniProt P08684); experiment: qHTS Assay for Activators of Cytochrome P450 3A4 (AID 885; active = well fitted curve in the direction sought with a large enough effect; an effect the other way counts as inactive or inconclusive; also: nearly all actives have a fitted effect of over 65% in size; also: potency is read from the fitted curve at half-maximal effect); conditions: recombinant CYP3A4, Luciferin-PPXE luminescence, 60 min; series mostly up to 57.1 µM
Chain of Cytochrome P450 3A4 (Homo sapiens) (P08684 whole entry, looked up): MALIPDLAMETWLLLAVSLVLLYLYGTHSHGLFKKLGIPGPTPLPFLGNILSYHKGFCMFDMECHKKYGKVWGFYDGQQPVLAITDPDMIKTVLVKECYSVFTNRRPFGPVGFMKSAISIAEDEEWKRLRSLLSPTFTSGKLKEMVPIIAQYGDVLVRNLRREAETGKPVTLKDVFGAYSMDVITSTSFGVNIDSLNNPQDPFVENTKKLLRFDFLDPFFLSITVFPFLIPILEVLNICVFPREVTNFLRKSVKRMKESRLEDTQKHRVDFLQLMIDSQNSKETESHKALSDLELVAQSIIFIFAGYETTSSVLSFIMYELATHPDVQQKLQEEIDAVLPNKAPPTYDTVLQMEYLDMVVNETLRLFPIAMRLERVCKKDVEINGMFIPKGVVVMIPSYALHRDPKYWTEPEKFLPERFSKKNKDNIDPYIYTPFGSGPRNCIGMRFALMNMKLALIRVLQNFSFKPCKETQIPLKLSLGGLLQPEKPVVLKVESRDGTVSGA
In short: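 20nM CYP3A4 + 25uM Luciferin-PPXE (=KM), 200mM KPO4; cpd 10 min RT; NADPH regen, 60 min RT; stop w/ detection buffer, 20 min; luminescence. Normalized to 57 uM ketoconazole.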

[9] = qHTS Assay for Identification of Small Molecule Agonists for Hypoxia Response Element Signaling Pathway (AID 914; active = well fitted activation curve with a large enough effect in the signal ratio, with a control signal flat, not every such curve was filed as active; the % refers to the signal ratio; also: % of control where 0% means no effect); conditions: ME-180 (cervical carcinoma) HRE-bla reporter, beta-lactamase ratio, CoCl2, 17 h; activation: stronger effect = higher value
In short: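 HRE-bla ME-180 cells, overnight plating in Opti-MEM with 0.5% dialyzed FBS; cpd titration + EC50 CoCl2, 17 h, 37 degrees Celsius; CCF4 2.5 h RT; 460/530 nm ratio; AC50.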

[10] = qHTS Assay for Lipid Storage Modulators (AID 1519); conditions: Drosophila S3 cells, BODIPY lipid droplet/cell ratio, laser cytometry, cells loaded with oleic acid; for activity change, negative = inhibition: at 57.5 µM (top of the series)
In short: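 Cells seeded at 5,000 per well were treated with compounds over a concentration series and loaded with oleic acid (400 uM, as added). Lipid droplet fluorescence (488 nm excitation, 500-530 nm channel) was read by laser-scanning cytometry and normalized to 20 uM Triacsin C.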

[11] = Primary qHTS for small molecule stabilizers of the endoplasmic reticulum resident proteome: Secreted ER Calcium Modulated Protein (SERCaMP) assay (AID 1508630; active = well fitted curve in the direction sought with a large enough effect; an effect the other way counts as inactive or inconclusive; also: % is scaled to controls: 0 for no effect and ±100 for the full control effect); conditions: SH-SY5Y GLuc-SERCaMP (Gaussia luciferase released on ER calcium loss) secretion, thapsigargin, luminescence; series mostly up to 38.4 µM
In short: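 GLuc-SERCaMP-expressing SH-SY5Y cells, pretreated 16 h with compound, are challenged with thapsigargin to empty ER calcium stores; after 4 h, coelenterazine is added directly to the medium and luminescence is imaged.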

[12] = target: Cytochrome P450 2D6 (Homo sapiens) (UniProt P10635); experiment: qHTS Assay for Inhibitors and Substrates of Cytochrome P450 2D6 (AID 891; active = well fitted curve in the direction sought with a large enough effect; an effect the other way counts as inactive or inconclusive; also: potency is read from the fitted curve at half-maximal effect; nearly all actives have a fitted effect of over 60% in size); conditions: recombinant CYP2D6, luciferin-ME EGE luminescence; series mostly up to 57.1 µM
Chain of Cytochrome P450 2D6 (Homo sapiens) (P10635 whole entry, looked up): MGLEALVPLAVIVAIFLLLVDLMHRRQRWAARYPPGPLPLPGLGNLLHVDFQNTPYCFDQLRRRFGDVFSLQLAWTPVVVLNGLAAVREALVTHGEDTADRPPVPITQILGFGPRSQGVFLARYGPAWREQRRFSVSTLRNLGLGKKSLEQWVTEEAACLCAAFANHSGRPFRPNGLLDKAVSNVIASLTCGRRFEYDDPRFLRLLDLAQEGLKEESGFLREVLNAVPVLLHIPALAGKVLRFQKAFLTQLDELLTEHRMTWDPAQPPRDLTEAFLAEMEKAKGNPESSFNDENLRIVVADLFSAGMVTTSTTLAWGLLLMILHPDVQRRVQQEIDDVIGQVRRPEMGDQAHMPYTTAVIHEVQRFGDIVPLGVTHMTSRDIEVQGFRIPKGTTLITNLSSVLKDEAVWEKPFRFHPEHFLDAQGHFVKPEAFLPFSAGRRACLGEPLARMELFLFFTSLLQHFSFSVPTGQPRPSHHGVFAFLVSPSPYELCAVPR
In short: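 Human CYP2D6 (5 nM) with 30 uM Luciferin-ME EGE (at Km) in 100 mM KPO4, compound preincubated 10 min, then NADPH regeneration system for 60 min at room temperature. Luciferin read by luminescence; normalized to 1.43 uM quinidine.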

[13] = target: Cytochrome P450 3A4 (Homo sapiens) (UniProt P08684); experiment: qHTS Assay for Inhibitors and Substrates of Cytochrome P450 3A4 (AID 884; active = well fitted curve in the direction sought with a large enough effect; an effect the other way counts as inactive or inconclusive; also: % is scaled to controls: 0 for no effect and ±100 for the full control effect; nearly all actives have a fitted effect of over 50% in size); conditions: recombinant CYP3A4, Luciferin-PPXE luminescence; series mostly up to 57.1 µM
In short: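 20 nM human CYP3A4 with 25 uM Luciferin-PPXE (at KM) in 200 mM KPO4, preincubated 10 min with compound; NADPH regeneration started a 60 min RT reaction. Luciferin detected by luminescence, normalized to 57 uM ketoconazole as full inhibition.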

[14] = target: Cytochrome P450 2C19 (Homo sapiens) (UniProt P33261); experiment: qHTS Assay for Inhibitors and Substrates of Cytochrome P450 2C19 (AID 899; active = well fitted curve in the direction sought with a large enough effect; an effect the other way counts as inactive or inconclusive; also: potency is read from the fitted curve at half-maximal effect; nearly all actives have a fitted effect of over 60% in size); conditions: recombinant CYP2C19, luciferin-H EGE luminescence; series mostly up to 57.1 µM
Chain of Cytochrome P450 2C19 (Homo sapiens) (P33261 whole entry, looked up): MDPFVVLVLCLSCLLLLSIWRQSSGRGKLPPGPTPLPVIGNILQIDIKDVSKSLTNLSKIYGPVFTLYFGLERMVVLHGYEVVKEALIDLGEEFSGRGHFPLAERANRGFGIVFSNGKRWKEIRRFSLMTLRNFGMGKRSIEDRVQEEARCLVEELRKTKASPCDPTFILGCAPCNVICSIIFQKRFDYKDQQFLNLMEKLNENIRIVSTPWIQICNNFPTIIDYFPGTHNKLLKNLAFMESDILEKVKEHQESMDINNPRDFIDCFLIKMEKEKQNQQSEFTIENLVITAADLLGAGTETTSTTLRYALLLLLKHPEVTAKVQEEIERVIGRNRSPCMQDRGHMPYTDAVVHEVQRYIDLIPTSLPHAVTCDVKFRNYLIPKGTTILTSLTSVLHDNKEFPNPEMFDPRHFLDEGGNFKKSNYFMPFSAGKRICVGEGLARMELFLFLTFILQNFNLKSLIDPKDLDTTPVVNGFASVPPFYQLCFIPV
In short: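 Signal comes from luciferase acting on luciferin released by CYP2C19-mediated hydroxylation of Luciferin-H EGE, 10uM (KM). Assay mix: 5nM enzyme, 50mM KPO4; 60 min at 37C with NADPH regeneration. Data normalized against 57uM ketoconazole.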

[15] = measured here: cell count channel max response
[16] = measured here: lipid channel max response

SMILES	Potency [1]	activity change, negative = inhibition [2]	Potency [3]	activity, negative = inhibition [4]	Potency [5]	Potency [6]	Potency [7]	Potency [8]	activation [9]	activity change, negative = inhibition [10]	max response [10, 15]	max response [10, 16]	outcome [11]	Potency [12]	Potency [13]	Potency [14]
Cc1noc(C)c1C(=O)N1CCC2(CCN(Cc3ccncc3)CC2)CC1	> 11.4 µM (inactive)	5.66% (inactive)	inactive	-5.26% (inactive)	> 46 µM (inactive)	inactive	inactive	inactive	14.4% (inactive)	4.47% (inactive)	0.0469%	9.36%	inactive			
COCC(=O)N1CCC2(CCCN(c3ncccn3)C2)CC1	> 11.4 µM (inactive)	-5.71% (inactive)	inactive	-7.69% (inactive)	> 46 µM (inactive)	inactive	inactive		11.9% (inactive)	7.95% (inactive)	9.8%	21.8%	inactive			
COc1ccccc1CN1CCCC2(CCN(C(=O)c3cccn3C)CC2)C1	> 11.4 µM (inactive)	-2.64% (inactive)	inactive	4.46% (inactive)	> 46 µM (inactive)	inactive	inactive	inactive		4.14% (inactive)	21.7%	29.7%	inactive	3.16 µM (active)		
Cn1cccc1C(=O)N1CCC2(CCN(Cc3ccccc3)CC2)CC1	> 11.4 µM (inactive)	-1.12% (inactive)	inactive	4.92% (inactive)	> 46 µM (inactive)	inactive	inactive			4.86% (inactive)	16.4%	22.8%	inactive	7.94 µM (active)		
O=C(c1cccc(F)c1)N1CCC2(CCN(Cc3nccs3)CC2)CC1	> 11.4 µM (inactive)	-8.17% (inactive)	1.58 µM (active)	-0.835% (inactive)	> 46 µM (inactive)			15.8 µM (active)		6.34% (inactive)	8.7%	20.4%	inactive		inactive	1.58 µM (active)
O=C(c1cccc(F)c1)N1CCC2(CCN(Cc3ccccc3)CC2)CC1	> 11.4 µM (inactive)	-3.73% (inactive)	inactive	0.711% (inactive)	> 46 µM (inactive)	inactive	inactive			2.97% (inactive)	6.47%	15.1%	inactive	7.94 µM (active)		
COC(=O)N1CCC2(CCN(Cc3ccccc3OC)CC2)CC1	> 11.4 µM (inactive)	8.84% (inactive)	inactive	-8.38% (inactive)	> 46 µM (inactive)	inactive	inactive		2.91% (inactive)	2.37% (inactive)	6.33%	9.77%	inactive	2 µM (active)		
COc1ccc(NC(=O)N2CCC3(CC2)CCN(S(C)(=O)=O)CC3)cc1	> 11.4 µM (inactive)	-1.54% (inactive)	inactive	2.59% (inactive)	> 46 µM (inactive)	inactive	inactive			8.18% (inactive)	16.5%	28.9%	inactive			3.16 µM (active)
O=S(=O)(c1ccccc1)N1CCC2(CC1)CN(c1ccccn1)C2	> 11.4 µM (inactive)	16% (inactive)	inactive	-15% (inactive)	> 46 µM (inactive)	inactive	inactive	inactive		-4.43% (inactive)	-4.86%	-8.67%	inactive			
c1ccc(C(c2ccccc2)N2CCC3(CCNCC3)CC2)cc1	> 11.4 µM (inactive)	-10.6% (inactive)	inactive	0.474% (inactive)	> 46 µM (inactive)	inactive	inactive			-5.07% (inactive)	27.4%	21.5%	inactive			3.98 µM (active)
O=C(Oc1ccccc1)N1CCC2(CCCN(c3ccccn3)C2)CC1	> 11.4 µM (inactive)	-14.7% (inactive)	20 µM (active)	2.71% (inactive)	> 46 µM (inactive)	inactive	inactive	inactive		1.87% (inactive)	-15.5%	-9.96%	inactive			7.94 µM (active)
CC(=O)N1CCC2(CCCN(Cc3ccccc3)C2)CC1	> 11.4 µM (inactive)	-3.56% (inactive)	inactive	9.01% (inactive)	> 46 µM (inactive)	inactive	inactive			2.49% (inactive)	-0.297%	3.92%	inactive	2.51 µM (active)		
O=S(=O)(c1ccccc1)N1CCC2(CCCN(c3ccccn3)C2)CC1	> 11.4 µM (inactive)	-6.83% (inactive)	7.94 µM (active)	-6.34% (inactive)	> 46 µM (inactive)	inactive	inactive		-11.6% (inactive)	5.71% (inactive)	17.9%	25.4%	inactive			0.158 µM (active)
COc1ccccc1CN1CCCC2(CCN(C(=O)c3ccco3)CC2)C1	> 11.4 µM (inactive)	-11.6% (inactive)	inactive	-1.13% (inactive)	> 46 µM (inactive)	inactive	inactive	inactive		2.54% (inactive)	5.74%	11.8%	inactive	2.51 µM (active)		
